According to PubChem BioAssay AID504333 (National Center for Advancing Translational Sciences (NCATS), 2011):
The whole screen tested about 360,000 compounds, of which about 16,000 (4.4%) were called active. Another 9% or so got no clear call; they are omitted. Calls come from the whole dose curve; as a rule, active = well fitted inhibition curve with a large enough effect; inconclusive = small, poorly fitted or top-dose-only effect; inactive = no such curve, though single readings can be large or run the other way. The entries come from a sample that favours actives as a whole.

molecular target: Bromodomain adjacent to zinc finger domain protein 2B (Homo sapiens) (UniProt Q9UIF8); experiment: qHTS Assay for Inhibitors of BAZ2B; details: AlphaScreen BAZ2B-H3K14Ac peptide displacement; series mostly up to 114 µM; activity change, negative = inhibition: at the top concentration; note: nearly all actives have a fitted effect of over 60% in size
Method in brief: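 BAZ2B 50 nM plus b-H3(5-23)K14Ac 50 nM, PBS pH 7.4/0.01% Tween-20, 30 min RT; compound added (max 110 uM), 30 min RT; streptavidin donor/Ni-chelate acceptor beads 10 ug/mL final, 20 min dark; AlphaScreen read.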
% is set by controls: 0 for no effect and ±100 for the full control effect; potency is the fitted concentration of half-maximal effect.

Sequence of Bromodomain adjacent to zinc finger domain protein 2B (Homo sapiens) (Q9UIF8 whole entry, looked up, the tested form may be a part): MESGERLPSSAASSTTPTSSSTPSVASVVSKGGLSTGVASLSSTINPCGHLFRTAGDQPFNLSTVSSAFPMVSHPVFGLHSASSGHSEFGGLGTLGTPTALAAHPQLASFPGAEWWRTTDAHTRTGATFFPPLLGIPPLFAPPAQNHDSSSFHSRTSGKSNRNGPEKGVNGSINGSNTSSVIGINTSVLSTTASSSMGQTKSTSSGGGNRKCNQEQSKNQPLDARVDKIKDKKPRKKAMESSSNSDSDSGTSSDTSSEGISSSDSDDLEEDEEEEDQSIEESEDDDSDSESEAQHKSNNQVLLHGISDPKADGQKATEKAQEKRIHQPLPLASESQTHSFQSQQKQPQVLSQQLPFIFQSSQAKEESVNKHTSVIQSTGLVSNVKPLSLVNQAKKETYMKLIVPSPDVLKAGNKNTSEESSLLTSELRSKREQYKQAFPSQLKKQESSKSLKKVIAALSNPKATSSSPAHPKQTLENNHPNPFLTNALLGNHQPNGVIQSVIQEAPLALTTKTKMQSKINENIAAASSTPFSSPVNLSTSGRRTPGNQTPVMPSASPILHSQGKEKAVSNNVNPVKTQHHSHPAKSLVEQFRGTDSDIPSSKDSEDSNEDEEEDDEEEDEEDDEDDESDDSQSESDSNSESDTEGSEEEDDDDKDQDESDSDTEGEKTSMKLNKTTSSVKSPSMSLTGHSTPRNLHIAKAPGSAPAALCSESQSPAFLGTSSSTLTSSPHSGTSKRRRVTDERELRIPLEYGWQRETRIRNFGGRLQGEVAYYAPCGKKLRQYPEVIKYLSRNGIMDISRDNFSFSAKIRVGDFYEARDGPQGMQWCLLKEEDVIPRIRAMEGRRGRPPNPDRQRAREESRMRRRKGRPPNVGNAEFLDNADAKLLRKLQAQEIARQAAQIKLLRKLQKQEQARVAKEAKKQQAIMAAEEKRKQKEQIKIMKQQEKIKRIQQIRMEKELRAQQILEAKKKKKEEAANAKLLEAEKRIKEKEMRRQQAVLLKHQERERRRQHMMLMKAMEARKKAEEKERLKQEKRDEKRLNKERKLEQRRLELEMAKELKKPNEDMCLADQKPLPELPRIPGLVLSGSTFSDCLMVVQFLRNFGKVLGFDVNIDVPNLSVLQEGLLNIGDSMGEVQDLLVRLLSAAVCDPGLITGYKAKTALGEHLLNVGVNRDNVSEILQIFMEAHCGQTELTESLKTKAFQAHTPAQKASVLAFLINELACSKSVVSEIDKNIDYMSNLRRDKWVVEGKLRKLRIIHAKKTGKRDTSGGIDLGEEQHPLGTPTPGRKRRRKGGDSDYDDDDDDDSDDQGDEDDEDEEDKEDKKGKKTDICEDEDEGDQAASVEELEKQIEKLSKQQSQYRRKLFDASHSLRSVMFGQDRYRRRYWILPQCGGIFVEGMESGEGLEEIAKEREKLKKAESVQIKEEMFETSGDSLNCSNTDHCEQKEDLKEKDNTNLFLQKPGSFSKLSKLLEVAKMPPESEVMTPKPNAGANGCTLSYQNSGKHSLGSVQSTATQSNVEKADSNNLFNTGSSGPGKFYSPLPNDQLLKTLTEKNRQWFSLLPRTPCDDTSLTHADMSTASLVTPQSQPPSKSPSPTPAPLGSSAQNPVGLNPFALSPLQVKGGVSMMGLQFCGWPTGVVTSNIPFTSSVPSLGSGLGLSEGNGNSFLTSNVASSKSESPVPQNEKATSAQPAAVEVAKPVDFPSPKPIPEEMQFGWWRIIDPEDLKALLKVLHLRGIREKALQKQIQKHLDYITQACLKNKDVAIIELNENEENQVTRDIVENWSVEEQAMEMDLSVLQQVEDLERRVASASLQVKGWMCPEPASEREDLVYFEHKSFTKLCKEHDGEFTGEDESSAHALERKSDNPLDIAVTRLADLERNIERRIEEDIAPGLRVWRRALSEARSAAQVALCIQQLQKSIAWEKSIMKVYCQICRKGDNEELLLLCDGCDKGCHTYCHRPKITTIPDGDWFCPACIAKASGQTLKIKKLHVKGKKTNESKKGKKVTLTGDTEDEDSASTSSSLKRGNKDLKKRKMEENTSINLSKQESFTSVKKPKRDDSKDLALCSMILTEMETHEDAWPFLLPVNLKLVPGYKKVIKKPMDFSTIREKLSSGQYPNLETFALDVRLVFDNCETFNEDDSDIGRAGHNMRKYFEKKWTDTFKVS

Activity change, negative = inhibition, inactive:
COc1ccccc1-c1cc(C(F)(F)F)nc(S(=O)(=O)CCCC(=O)Nc2cc(C)ccc2O)n1 -3.61%, COc1ccc(CCNC(=O)NS(=O)(=O)c2ccc(C)cc2)cc1OC -5.09%, Cc1c(C(=O)Nc2cccc(Cl)c2)oc2ccc(S(=O)(=O)N3CCOCC3)cc12 4.68%, COc1ccc(-c2csc(NC(=O)COC(=O)Cc3ccc(Cl)cc3Cl)n2)cc1 -0.543%, COc1ccc(OCc2ccc(-c3nc4ccccc4c(=O)n3N)o2)cc1 -21.5%, CCN(CC)S(=O)(=O)c1cc(C(=O)Nc2ccccn2)ccc1C -5.55%, Cc1cc(/C=C2/SC(=O)N(CC(=O)N3CCCC3)C2=O)c(C)n1C -31.3%, COc1cc(OC)cc(C(=O)NC(=S)N2CCN(c3ccc(C(F)(F)F)cc3[N+](=O)[O-])CC2)c1 62.3%, COc1ccc(OCC(O)CNC(=O)Nc2ccc(Cl)cc2)cc1 (stereo not drawn) -5.34%, COc1ccc(C)cc1Nc1nc(C)nc2c1oc1ccccc12 -23.2%, O=C(Nc1ncccc1O)c1ccc(C(=O)c2ccccc2)cc1 -32.2%, Cc1cccc(NC(=O)N2CCC(CN3CCc4ccccc4C3)CC2)c1C -0.909%, Cc1ccc(-c2cn3c(n2)sc2cc(C(=O)NCCCc4ccccc4)ccc23)cc1 -0.904%, CCN1CCN(c2cc(C)c3cc(NC(=O)c4cc(Cl)ccc4OC)ccc3n2)CC1 -34%, CCC(=O)N1c2ccccc2CC1C(=O)N1CCN(c2ccccc2F)CC1 (stereo not drawn) -9.61%, COc1ccc(-c2nc(CN3CCN(c4ncccn4)CC3)c(C)o2)cc1C -3.56%, O=C(COc1ccccc1[N+](=O)[O-])N/N=C/c1ccc[nH]1 -11.5%, COC(=O)c1ccccc1NC(=O)c1ccc2c(=O)n3c(nc2c1)CCCCC3 0.816%, CCOC(=O)c1ccc(NC(=O)Cc2cccs2)cc1 4.75%, Cc1cc(C)cc(-n2ccnc2SCC(=O)Nc2nc3ccccc3s2)c1 -12.3%, O=C(NCc1ccccc1)C(=O)NCC(c1ccco1)S(=O)(=O)c1ccc(Cl)cc1 (stereo not drawn) -0.73%, CCNS(=O)(=O)c1cc(-c2nnc(Nc3cccc(C(F)(F)F)c3)c3ccccc23)ccc1C -3.61%, COc1ccc(/C=C2\SC(=O)N(CCC(=O)NCCCn3ccnc3)C2=O)cc1 -34.5%, CC(C)(c1ccccc1)c1ccc(OCCN)cc1 -0.871%, CCC(=O)Nc1ccccc1-c1nc2ccccc2n(CC(=O)Nc2ccc(C)c(C)c2)c1=O -15.9%, N#Cc1ccc(CSc2ncccn2)cc1 -21.7%, O=C(Nc1ccc2nc(SCCOc3ccccc3)sc2c1)c1ccco1 -14.9%, O=C(NC1CCN(Cc2ccccc2)CC1)c1ccc(Cn2c(=O)c3ccccc3n(Cc3cccc(F)c3)c2=O)cc1 -3.86%, COc1ccc(S(=O)(=O)Nc2cc3c(C(=O)OC(C)C)c(C)oc3c3ccccc23)cc1 -13.1%, Cc1ccc(/C=N/NC(=O)c2cc3ccccc3cc2O)o1 -28.4%, Cc1ccc(C2CCN(C(=O)c3cnn(-c4ccccc4Cl)c3C3CCN(C(=O)OC(C)(C)C)CC3)C2)cc1 (stereo not drawn) -17.9% [at 57.1 µM], Cc1ccc(N(C)C(=O)C2CCN(S(=O)(=O)c3ccc4c(c3)CCCN4C(=O)C3CCC3)CC2)cc1 -3.01%, O=C(CCSCc1ccccc1F)N1CCN(c2ccc(Cl)cc2)CC1 1.82%, CCN(c1ccccc1)S(=O)(=O)c1cc(C(=O)NCc2ccccn2)ccc1C 4.88%, Nc1ccc(-c2nnc(-c3ccccc3)o2)cc1 17%, O=C1/C(=C\c2ccccc2Cl)SC(=S)N1CCC(=O)N1CCCc2ccccc21 -33.1%, COc1ccccc1Nc1nc(N)nc(N)c1S(=O)(=O)c1ccccc1 -19.9%, O=C(Cn1c(=O)n(Cc2ccccc2)c(=O)c2sc3ccccc3c21)Nc1ccccc1F 2.08%, Cc1ccc(CSc2nc3ccsc3c(=O)n2CCC(C)C)cc1 78.6%, CCCCCC(=O)Nc1ccc(S(=O)(=O)Nc2ccc(Cl)nn2)cc1 -1.75%, Cc1nnc(N2CCC(C(=O)Nc3ccc(F)cc3)CC2)c2nn(-c3ccc(Cl)cc3)c(C)c12 -3.82%, CCOC(=O)C1CCCN(CC(=O)Nc2cc(C)c3c(=O)oc4ccccc4c3n2)C1 (stereo not drawn) -4.19%, C=CCOC(=O)C1=C[C@@H](c2ccccc2)C[C@@H](OCc2ccc(CO)cc2)O1 -1.46%, Cn1ccc2cc(S(=O)(=O)N3CCCC(C(=O)NCc4ccccc4F)C3)ccc21 (stereo not drawn) -3.06%, CCn1cc(NC(=O)Nc2ccc(OC)c(OC)c2)c(C(N)=O)n1 13.7%, CCC(C)Nc1oc(-c2ccc(COc3ccc(Cl)cc3)o2)nc1C#N (stereo not drawn) -34.3%, CCCC(=O)Nc1cc2nn(-c3ccccc3)nc2cc1C 2.37%, COC(=O)c1ccc(NC(=O)c2cnn(-c3ccc(Cl)cc3)c2C2CCN(C(=O)OC(C)(C)C)CC2)cc1 8.38% [at 57.1 µM], Cc1oc2cc(Br)c(O)c(Br)c2c1C(=O)c1ccccc1 -15.4%, OC(c1nnc(-c2ccccc2)o1)c1cccs1 (stereo not drawn) -17.5%, CC(C)Cn1c(-c2ccc(S(=O)(=O)N3CCOCC3)cc2)csc1=Nc1cc(Cl)ccc1Cl -37.6%, CC(=O)c1cccc(NC(=O)c2nc(-c3ccccc3)n(-c3cccc(C)c3)n2)c1 -9.48%, O=C(NC1CCCCC1)C1CCCN(S(=O)(=O)c2ccc(Br)s2)C1 (stereo not drawn) -9.2%, Cc1cc2ccccc2n1CCNC(=O)c1ccc(F)cc1 -14.6%, Cc1cc(O)c(C(c2ccccc2)N2CCN(c3ccccc3F)CC2)c(=O)n1Cc1ccco1 (stereo not drawn) -38.4%, O=C(O)CCC(=O)N(Cc1ccccc1)Cc1ccccc1 1.67%, Cc1ccc(NC(=O)Nc2ccccc2)c(Br)c1 -9.4%, COC(=O)c1cccc(Cn2nnc3sc4c(c3c2=O)CCC(C(C)(C)C)C4)c1 (stereo not drawn) -0.516%, CC(C)=C(NC(=O)c1ccccc1)C(=O)N/N=C(\C)c1ccccc1O -7%, COc1ccc(-c2noc(CSc3nc(C)cc(=O)[nH]3)n2)cc1OC -17.2%, Cc1cc2n(n1)C(c1cc(C(C)(C)C)c(O)cc1O)Nc1ccccc1-2 (stereo not drawn) -14.5%, Cc1c(C)c(C)c2[nH]c(=S)[nH]c2c1C -9.72%, CCOC(=O)c1c(NC(C)=O)c2c3c(sc2n1Cc1c(C)cc(C)cc1C)CCCC3 0.347%, COc1ccc(C(=O)Nc2onc3c2CCCC3)cc1 -3.98%, Cc1c(Cl)cccc1NC(=O)C1CCCN(c2ncnc3onc(C)c23)C1 (stereo not drawn) 8.64% [at 57.1 µM], CC(=O)c1sc(N2C(=O)c3oc4ccccc4c(=O)c3C2c2ccc(C)cc2)nc1C (stereo not drawn) 0.549%, Cn1nnnc1SCCCNCc1ccc(Cl)cc1 0.215%, Cc1ccc(C(=O)Nc2nc(-c3ccccc3)ns2)cc1 1.63%, COC(=O)c1c(NC(=O)c2c(Cl)cnn2C)sc(C)c1C -4.28%, COc1ccccc1OCCCn1c(-c2ccc(Cl)cc2)nc2ccccc2c1=O 3.81%, O=C(CSc1nnc(-c2ccccc2F)o1)Nc1cccc(C(F)(F)F)c1 -13%, Cc1ccccc1NC(=O)CN1C(=O)C(C)(C)c2ccccc21 5.06%, O=C(COc1ccc(Cl)cc1)Nc1ccc2c(c1)OCO2 3.44%, Cc1cccc(NC(=O)c2nc(S(=O)(=O)Cc3ccccc3)ncc2Cl)c1 -35.2%, COc1ccc(N2CCN(c3cc(C)nc4nncn34)CC2)cc1 -3.48%, Cc1ccc(-n2ccc(=O)c(C(=O)O)n2)cc1 3.19%, COc1ccc(Cl)cc1NC(=O)C(C)Sc1nc2c(c(=O)[nH]1)CCCC2 (stereo not drawn) -2.65%, Cc1c(C(=O)NCc2ccccc2Br)oc2ccc3c(c12)C(=O)CC(C)(C)O3 -5.06%, CCCOc1cccc(C(=O)Nc2cccc(NC(=O)c3ccc(C(C)(C)C)cc3)c2)c1 -1.31%, O=C(Nc1ccc2nc(SCCOc3ccccc3Cl)sc2c1)c1ccco1 -28.6%, CC(C)(C)c1ccc(C(=O)NCC(c2ccco2)S(=O)(=O)c2ccc(F)cc2)cc1 (stereo not drawn) -17.7%, Cc1cc(C(=O)N/N=C/c2ccccn2)c2ccccc2n1 13%

Potency, active:
CCN(CC)c1ccc(NC(=O)CN2CCN(CC(=O)Nc3ccc(Cl)cc3)CC2)cc1 20 µM, CCCN(CCC)c1ccc(C(O)c2nnc(-c3ccccc3)o2)cc1 (stereo not drawn) 31.6 µM, COc1ccc(OC)c2[nH]c(=O)c(CCNC(=O)C(=O)c3c[nH]c4ccccc34)cc12 56.2 µM, Cc1ccccc1CSc1nnc(-c2ccccn2)n1N 28.2 µM, N#C/C(=C\C1=C(N2CCOCC2)C(=C\c2ccccc2)/CC1)C(=O)Nc1ccccc1F 2 µM, O=S(=O)(c1ccc(F)cc1)N1CCN(Cc2ccccc2C(F)(F)F)CC1 28.2 µM, Cc1cccc(C2c3[nH]c4ccccc4c3CCN2C(=O)c2cc(-c3cccn3C)n[nH]2)n1 (stereo not drawn) 12.6 µM, CCCOc1ccc(/C(O)=C2/C(=O)C(=O)N(CCN(C)C)C2c2ccc(OC)c(OC)c2)cc1 (stereo not drawn) 79.4 µM, Cc1csc(SCC(=O)Nc2sccc2C#N)n1 56.2 µM, OCCn1c(-c2ccccc2)csc1=Nc1ccccc1 11.2 µM, O=[N+]([O-])c1cc(C(F)(F)F)ccc1NN=C1CCCC1 10 µM, CC(C)(C)C1C/C(=C/c2ccco2)C(=O)/C(=C/c2ccco2)C1 (stereo not drawn) 25.1 µM, COc1ccc(Cl)cc1NC(=O)CN(C)Cc1ccc(OC)c(OC)c1 20 µM, C=CCN(CC=C)CCOc1ccccc1[N+](=O)[O-] 39.8 µM, COC(=O)c1ccc(COc2ccc(/C=C/C(=O)c3ccc(OC)c(CSCC(=O)O)c3)cc2OC)cc1 39.8 µM, Cc1ccc(C(=O)NNc2ncnc3ccccc23)cc1 56.2 µM, C#CCOCCOCCOCCNc1nc(N2CCN(C(=O)[C@H](CCC(=O)O)n3cc(C(N)CO)nn3)CC2)nc(N2CCN(C(=O)[C@H](CCCCN)n3cc(C(N)[C@H](C)CC)nn3)CC2)n1 (stereo partly drawn) 14.1 µM, Cc1ccc2c(Cl)c(C(=O)Nc3nn[nH]n3)sc2c1 50.1 µM, Clc1ccc(N/N=C/c2cccs2)nn1 50.1 µM, CCOc1ccc(N(C)Cc2cc(=O)oc3ccc(OC)cc23)cc1 22.4 µM, O=C(C1=C(O)C(=O)N(CCOCCO)C1c1ccccn1)c1cccs1 (stereo not drawn) 50.1 µM
